# Screening results (PubChem BioAssay)
# E coli growth-1: E. coli growth inhibition, primary screen, OD600; Escherichia coli growth, 23 h; active compounds read low; OD600 absorbance (test concentration not listed); 330,000 tested, 0.21% active;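 active means OD600 absorbance below the run mean of sample wells minus 3.6 SD, in any replicate, cut at about 0.56 in these data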
# AddAB inh: growth inhibition of E. coli expressing H. pylori AddAB, primary screen, AddAB inhibitor project, absorbance; 330,000 tested, 0.29% active; inhibition, % at 11.9 µM; in the data active means inhibition above about 12%;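 further: 0% = vehicle wells of infected cells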
# E coli growth-2: E. coli V3065 growth inhibition, primary screen, counter-screen for AddAB inhibitor project, absorbance, OD600 | 18 h | inhibition, % at 11.9 µM | 330,000 tested, 0.27% active | AID 449728, 2010;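 active means inhibition above the campaign's mean inhibition across all tested compounds plus 3 SD, cut at about 9.9% in these data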;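 further: uninfected addAB+ strain grown without phage in ampicillin broth; 0% = DMSO wells and 100% = ciprofloxacin 0.95 µg/ml wells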
# phage Ecoli inh: growth loss of phage-infected E. coli, primary screen, RecBCD inhibitor project, absorbance, with phage, HTS; inhibition, % at 11.9 µM; 360,000 tested, 0.26% active; AID 651602, 2012; in the data active means inhibition above about 11%
# Tat transport: E. coli Tat export inhibitors, primary screen, MC4100, TorA-mCherry reporter, fluorescence, single point; inhibition, % at 10 µM; 340,000 tested, 0.036% active;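 active means mean replicate inhibition at least 50% and at least half of replicates individually reaching 50%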;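 further: exported cargo escapes ClpAP degradation while cytoplasmic cargo is degraded and loses fluorescence; 0% = median of neutral control wells and 100% = median of NaSCN control wells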
# RecBCD conf: growth loss of phage-infected RecBCD+ E. coli, confirmation, RecBCD inhibitor project, absorbance, E. coli V66, T4 gene 2 phage. shares compounds with phage Ecoli inh. E. coli V66 + T4 2- phage, growth OD. inhibition, % at 11.9 µM. 890 tested, 45% active;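 active means mean inhibition over triplicates exceeding the hit threshold derived in the original primary screen, cut at about 11% in these data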
# Ecoli viability: E. coli viability inhibition, counter-screen for RecBCD inhibitor project, absorbance, high throughput. shares compounds with phage Ecoli inh. inhibition, % at 11.9 µM. absorbance (OD) growth. AID 651983, 2013. 890 tested, 29% active; in the data active means inhibition above about 20%;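 further: E. coli strain V66 grown with compound alone and no phage infection; 0% = bacteria with DMSO vehicle only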
# AddAB phage OD: growth loss of phage-infected AddAB-carrying E. coli, confirmation, counter-screen for RecBCD inhibitor project, absorbance, E. coli V3065, T4 phage; inhibition, % at 11.9 µM; E. coli expressing H. pylori AddAB + T4 phage, OD growth; gene 2 mutant T4, recBCD-deleted host; 890 tested, 45% active; AID 651984, 2013; shares compounds with phage Ecoli inh;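 active means mean inhibition above the solvent-only control wells' mean plus 3 SD, cut at about 22% in these data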;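 further: higher means less bacterial growth from phage killing when AddAB is blocked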
# The depositor's hits bear a star; . = no result shown. In the library only some 0.5% were active in any assay of this set; here they are far more common.
SMILES,E coli growth-1,AddAB inh,E coli growth-2,phage Ecoli inh,Tat transport,RecBCD conf,Ecoli viability,AddAB phage OD
O=C1C2CCCCC2C(=O)N1CCCCN1CCN(c2nsc3ccccc23)CC1 (configuration not stated),0.69,.,.,.,.,.,.,.
O=C(Nc1ccccc1-c1nnn(CC(=O)N2CCOCC2)n1)c1ccc(F)cc1,0.67,2,-1,11*,-3,-4,-5,0
CCOc1ccc(C(Nc2cccnc2)c2cc(Cl)c3cccnc3c2O)cc1 (configuration not stated),0.69,10,20*,17*,1,2,5,6
Cc1ccc(C)c(NS(=O)(=O)c2c(C)nc3sccn3c2=O)c1,0.7,-2,0,99*,-10,-2,-2,-2
O=C1CCC(CN(Cc2ccccn2)Cc2nc(Cc3cccc(C(F)(F)F)c3)no2)N1 (configuration not stated),0.69,.,.,.,.,.,.,.
Nc1nc(N)c2c(ccc3c2ccn3Cc2cccc([N+](=O)[O-])c2)n1,.,.,.,100*,.,103*,103*,103*
CC(NC(=O)Nc1nnc(C(F)(F)F)s1)(C(F)(F)F)C(F)(F)F,0.59,9,11*,13*,5,15*,16,17
Oc1cccc2ccc(Nc3ccccn3)nc12,0.62,12,18*,12*,-15,6,9,5
C#CCOCCOCCOCCNc1nc(N2CCN(C(=O)C(CCCCN)n3cc(C(N)CC(C)C)nn3)CC2)nc(N2CCN(C(=O)C(C(C)CC)n3cc(C(N)CO)nn3)CC2)n1 (configuration not stated),0.66,.,.,.,.,.,.,.
NC(=S)NN=Cc1nccc2c(C(F)(F)C(F)(F)C(F)(F)F)cccc12,.,.,.,15*,.,3,3,20
S=C(NN=C(c1ccccc1)c1ccccn1)N(Cc1ccccn1)Cc1ccccn1,.,.,.,15*,-8,6,8,9
CCCCCCCCCCCCN1C(CC(C)=O)c2cc(C(F)(F)F)ccc2S1(=O)=O (configuration not stated),0.69,.,.,.,.,.,.,.
Cc1cc(-c2ccccc2)n(-c2cc(N/N=C/c3ccccc3O)ncn2)n1,.,9,5,16*,-4,6,7,4
O=c1c(O)c(-c2cccs2)oc2ccc(Cl)cc12,0.63,7,8,14*,-5,3,5,8
CC1(C)S[C@@H]2[C@H](NC(=O)[C@H](N)c3ccccc3)C(=O)N2[C@H]1C(=O)OC1OC(=O)c2ccccc21 (some centres not stated),.,-1,1,21*,-13,30*,53*,15
CN(C1CCCCC1)S(=O)(=O)c1ccc(NC(=O)c2ccc(Br)o2)cc1,0.74,2,0,4,6,.,.,.
Cc1cc(Nc2ccccc2Cl)c2ccccc2n1,0.63,1,2,15*,-5,0,-1,9
Oc1ccccc1C=NNC(=S)NN=Cc1ccccc1O,0.57,.,.,13*,-2,13*,13,38*
Cc1ccc(-c2cnc(NCc3cc4c(cc3[N+](=O)[O-])OCO4)n2C)cc1C,0.56,10,8,11*,-39,7,12,9
Cn1c(-c2ccc3c(c2)OCO3)cnc1NCc1ccccc1,0.72,0,1,1,4,.,.,.
NCC1OC(OC2C(N)CC(N)C(OC3OC(CO)C(O)C(N)C3O)C2O)C(N)CC1O (configuration not stated),0.68,.,.,.,.,.,.,.
C/C(CC(=O)Nc1ccccn1)=N\NC(=O)c1ccccc1O,.,10,9,19*,1,9,10,12
COc1ccc2c(c1)C1C(CO2)C(c2ccccc2)[C@]2(C)C(=O)Nc3cc(Cl)ccc3C(=O)N12 (some centres not stated),0.71,.,.,.,.,.,.,.
Cc1ccc(C(=O)NC(=Cc2ccco2)C(=O)NCCc2c[nH]c3ccccc23)cc1C,0.68,.,.,.,.,.,.,.
COc1cccc(-c2cnc(C(O)c3cc(Cl)cc(Cl)c3)[nH]2)c1 (configuration not stated),.,.,.,12*,.,11*,14,19
SMILES,E coli growth-1,AddAB inh,E coli growth-2,phage Ecoli inh,Tat transport,RecBCD conf,Ecoli viability,AddAB phage OD
CN1CCSc2ccc(C(=O)Nc3ccc(Cl)cc3)cc21,.,2,0,100*,5,0,0,-3
COc1ccc(C=C2C(=O)N=C3SCCN23)cc1,0.63,.,.,.,.,.,.,.
CCCC(=O)Nc1cc(=O)n(C)c(=O)n1C,0.67,2,1,53*,4,1,1,0
COc1ccc(CCNC(=O)CC(NC(=O)c2ccccc2Cl)c2ccccc2)cc1 (configuration not stated),0.71,0,-1,2,0,.,.,.
CCOC(=O)C1CCCCN1C(=O)C(=Cc1ccc(OC)cc1)c1ccc(OC)c(OC)c1 (configuration not stated),0.66,.,.,.,.,.,.,.
COc1ccc(C(=O)CSc2nnc3ccc(-c4ccccn4)nn23)cc1,0.74,1,1,25*,-12,-3,-3,-4
OCCNc1nc(Nc2ccccc2)nc2ccccc12,0.67,-3,-2,-1,-6,.,.,.
CCOC(=O)C1CN(c2cc3c(cc2F)c(=O)c(C(=O)O)cn3CC)OC1C(=O)OCC (configuration not stated),0.66,3,-1,4,0,.,.,.
Cc1cccc(/C=C/C(=O)c2cc(Br)ccc(=O)c2O)c1,0.67,8,6,17*,-1,6,7,5
O=C(O)c1cn(C2CCCCC2)c2ccccc2c1=O,0.65,0,1,1,2,.,.,.
N#CCCN(C(=O)CSc1nc2ccccc2c(=O)[nH]1)c1ccc(F)cc1,0.67,0,-2,12*,0,1,1,0
CCC1=C(OC(=O)N(CC)CC)N2C(=O)OC(=NCCc3c[nH]c4ccccc34)[C@]2(Cc2ccccc2)C2C1=CCC1C(=O)N(CC)C(=O)C12 (some centres not stated),0.7,.,.,.,.,.,.,.
Cc1nc(C)c(C(=O)Nc2cccc(Cl)c2)o1,0.65,1,-2,2,9,.,.,.
COc1ccc(C=NNc2nnc(C)n2N)cc1OC,0.7,.,.,.,.,.,.,.
O=C(NCc1ccccc1)c1sc(=S)n2c1[nH]c(=O)c1ccccc12,0.72,4,-2,15*,-4,-2,-2,-10
CCN(CC)c1ccc(/C=N/Nc2nc3ccccc3[nH]2)c(O)c1,.,-1,2,15*,-7,8,13,16
CCOC(=O)C1C2COc3ccc(C)cc3C2N2C(=O)c3cc(F)c(F)cc3NC(=O)[C@@]12C (some centres not stated),0.71,.,.,.,.,.,.,.
Cc1ccc(CNC(=O)C2(C(F)(F)F)CC(=CCc3ccccc3)CCCO2)o1 (configuration not stated),0.7,.,.,.,.,.,.,.
O=C1c2ccccc2C2=Nc3ccccc3SC(c3cccc(F)c3)C12 (configuration not stated),0.59,8,12*,16*,-33,12*,9,26*
CCN1C(=O)C2C(c3ccc(SC4CCCCC4)cc3)N3CCCC[C@@]3(C(=O)OC)C2C1=O (some centres not stated),0.66,.,.,.,.,.,.,.
